Laboratory results as given in ChEMBL document CHEMBL4513216, “Probing the Open Global Health Chemical Diversity Library for Multistage-Active Starting Points for Next-Generation Antimalarials” (ACS Infect Dis, 2020).
In all, about 69,000 compounds went through this assay and about 8,600 (12%) showed an effect of 50% or more. Only a selection was taken, and strong results are over-represented in it overall.

Tested on: Plasmodium berghei
Experiment: Screen against P. berghei liver stage (PbLuc), transformed with Luciferase, at 10uM
Assay type: functional, HepG2
Details: tested at 10 uM

Structure (SMILES) | INHIBITION
NS(=O)(=O)c1ccc(C(=O)N2CCCC2c2ccccc2)o1 (configuration not stated) | 12.7%
CCC1=NN2C(=N)C(=Cc3cccn3-c3cccc(Cl)c3)C(=O)N=C2S1 | 73.7%
CCOCCOC(C)C(=O)Nc1nccn1Cc1ccccc1 (configuration not stated) | 89.6%
CC(C)NC(=O)N1CCC2(CC(=O)N(c3cccc(F)c3)C2)C1 (configuration not stated) | 7.65%
Cc1cccc(N2CCN(C(=O)CCc3ccsc3)C(C)C2)n1 (configuration not stated) | -16.8%
CN1CCCC2(CCN(Cc3cncn3C3CCCCC3)C2)C1=O (configuration not stated) | 62.1%
O=C(NCCOc1ccc(Cl)cn1)Nc1cccnc1 | -24.7%
Cc1nc(CN2C[C@H]3C[C@H](C(=O)NCC4CC4)N(C)[C@H]3C2)cs1 | 19.8%
CC(C(N)=O)S(=O)(=O)Cc1cc(Cl)c2c(c1)OCO2 (configuration not stated) | 16.7%
Cc1cc(CN2CCCC(Cn3cncn3)C2)no1 (configuration not stated) | 3.73%
CC(C)CCN(C)Cc1ccccc1-c1nc(C(C)C)cc(=O)[nH]1 | -6.83%
COc1cc2nc(C)n(CC(=O)NCC(C)C)c(=O)c2cc1OC | 21.5%
CC(C)CNC(=O)C1(Cc2ccccc2-c2ccccc2)CCNC1 (configuration not stated) | 47.2%
CC(NC(=O)CCOc1cccc(F)c1)c1nnc2n1CCC2 (configuration not stated) | 33.7%
CCC(=O)N1CCN(S(=O)(=O)c2cccc(F)c2)[C@H]2CS(=O)(=O)C[C@H]21 | 32.2%
O=C1CCCCN1CCc1nc(-c2cccnn2)no1 | 52.9%
N#Cc1cccc(OCc2ccoc2C(=O)N2CCCCCC2)c1 | 5.91%
COc1ccccc1C(C)(C)NC(=O)c1ccc(F)c(NC(C)=O)c1 | -47%
O=C(c1ccnnc1)N1CCN2C[C@H](Oc3cccnc3)C[C@H]2C1 | -10.2%

Structure (SMILES) | INHIBITION
O=c1cc(CNCc2ccc3c(c2)OCO3)nc2ccc(Br)cn12 | 28%
Cn1nnc2c1CCN(Cc1nccs1)C2COCc1ccccc1 (configuration not stated) | 15.9%
CN(C)CCN1Cc2ncn(C)c2C(COCC(=O)N(C)C)C1 (configuration not stated) | 50%
CC(C)(O)CCc1cccc(C(=O)N2CCC[C@H]2CN2CCCC2)c1 | 1.56%
O=S(=O)(C1CC1)N1C[C@H](Oc2ccccn2)[C@H]2OCCC[C@H]21 | 15.4%
Cc1nc(NC(=O)C2(C)CN(C)CCO2)sc1C (configuration not stated) | 4.3%
CO[C@H]1CCN(Cc2ccccn2)[C@@H]2CN(Cc3ccco3)C[C@H]12 | -11.1%
CCCc1nc2c(c(C)c(C)n2Cc2ccncc2)c(N)c1CC | 77.9%
CN(C)C(=O)COC[C@]12COC[C@H]1CN(CC1CCC1)C2 | -11.1%
CCCN1CCC(CC(=O)N2CC(C)(C)[C@@](C)(O)C2)CC1 | 57.2%
O=C(CCN1CCC(C(=O)c2cc(F)ccc2F)CC1)NC1CC1 | -1.58%
NCC1CCCCN1C(=O)Cc1cccc(Br)c1 (configuration not stated) | -0.159%
c1ccc(-c2nc(CN3CCCC3Cn3cccn3)no2)cc1 (configuration not stated) | 44.3%
O=C(c1ccccn1)N1CCC2(CCCN(c3nncs3)C2)C1 (configuration not stated) | 28.5%
Cn1ncc(C(=O)N2CCN(C(=O)c3ccco3)CC2)c1Cl | 36.5%
CC1CCCN(Cc2ccc(C(N)=O)cc2)C1 (configuration not stated) | 50.5%
Cc1nnc2n1CCN(c1nc3ccccc3o1)C2 | 2.97%
CC(C)(C)c1cnc(CN2CCC(NC(=O)CC3CCCC3)CC2)o1 | 28.7%
Cn1c2ncccc2c(=O)n1CC(=O)NCCC1=CCCCC1 | 66.8%

Structure (SMILES) | INHIBITION
C[C@@H]1CN(CCC(=O)NCc2ccccc2Cl)CC[C@@]1(O)C1CCC1 | 41.4%
COc1ccccc1-c1ncc(CN2CCC3(CCN(C)C3)CC2)cn1 | 18.4%
Cn1nccc1-c1ccc2nc(C3CCNCC3)nn2c1 | -3.33%
O=C(NCC(O)c1ccc(F)cc1F)c1cccnc1O (configuration not stated) | 38.3%
O=C(CN1C=Nc2ccccc2S1(=O)=O)NCC1CC1 | 29.2%
N#CCCN1CC(O)CN(C(=O)c2cccc(C(F)(F)F)c2)CC1=O (configuration not stated) | 57%
Cc1cc(N(C)C)nc(C2COCCN2Cc2cscn2)n1 (configuration not stated) | 45.9%
CC(=O)N1CCCN(C(=O)C(C)n2cncn2)CC1 (configuration not stated) | 10%
O=C1C(NS(=O)(=O)c2ccc(F)cc2)CCN1Cc1ccccc1 (configuration not stated) | 23.5%
Cc1cccnc1C(Cc1ccsc1)NC(=O)Cn1cccnc1=O (configuration not stated) | 59%
COc1cccc(CN2CCC3(CCN(c4ncc(C)cn4)CC3)C2)c1 | 31.9%
CC(C)CN1C[C@@H](C(=O)O)C[C@@H](C(=O)NCc2ccncc2)C1 | 2.79%
CCn1c(C2CCCN2Cc2noc(C(C)(C)C)n2)nc2ccccc21 (configuration not stated) | -12.1%
c1ncc2c(n1)CN(CC1CCCCO1)CC2 (configuration not stated) | 87.1%
Cc1cnn(C2CCCN(C(=O)c3cc[nH]n3)C2)c1 (configuration not stated) | 64.6%
COc1ccc(CN2CCC(c3cc(O)nc(C)n3)C2)c(OC)c1 (configuration not stated) | -12.2%
CCCNC(=O)COc1ccc(-c2ccccc2)nc1 | -91.3%
O=C(NCc1cccnc1N1CCCCC1)c1ccc2cc[nH]c2c1 | 2.7%
CCNc1ncc(C(=O)NCc2csc(C)n2)cn1 | 35.4%
